Laboratory results from PubChem BioAssay (Tox21).
Records with an inconclusive call do not appear. Activity calls are given as the source filed them. Calls follow the shape of the dose curve; as a rule, active = well fitted cell-killing curve with a large enough effect in the repeat runs; inconclusive = weak or mixed curves, or effect the other way; inactive = flat fitted curve, though single readings scatter.

Assay: qHTS assay to identify small molecule agonists of the androgen receptor (AR) signaling pathway in the presence of an antagonist - cell viability counter screen (AID 1259379); also: nearly all actives have a fitted effect of over 25% in size
Settings: MDA-kb2 viability, CellTiter-Fluor, 16 h; series mostly up to 92.4 µM; activity change, negative = cytotoxicity: at the top concentration
Description: National Center for Advancing Translational Sciences [NCATS]
NIH Chemical Genomics Center [NCGC]
U.S. Environmental Protection Agency [EPA]
National Institutes of Environmental Health Sciences [NIEHS]
National Toxicology Program [NTP]
U.S. Food and Drug Administration [FDA]
Androgen receptor (AR) is an important member of nuclear receptor family. Its signaling plays a critical role in AR-dependent prostate cancer and other androgen related diseases. Considerable attention has been given in the past decades to develop methods to study and screen for the environmental chemicals that have the potential to interfere with metabolic homeostasis, reproduction, developmental and behavioral functions. Therefore AR binding assay for screening against androgen agonists and antagonists can be used to identify potential endocrine disruptors.
MDA-kb2 cells (from ATCC, deposited by Wilson et al.) are human breast carcinoma cells that were stably transfected with a luciferase reporter gene under control of the MMTV promoter that contains response elements for both androgen receptor (AR) and glucocorticoid receptor (GR). This particular screening for measuring luciferase reporter gene activity using MDA-kb2 cells against Tox21 10K library compounds is a confirmation study on agonist mode screening in the presence of AR-antagonist compound (Nilutamide) at 3.0uM final concentration. The cytotoxicity of the compounds was tested in parallel by measuring the cell viability using CellTiter-Fluor assay system (Promega, Madison, WI) in the same wells.
Tox21 Assay Protocol Summary:
MDA-kb2 cells (cells cultured without CO2) were dispensed at 3,000 cells/well in 4uL of culture medium into white wall/solid-bottom 1536-well plates (Corning Life Sciences, Corning, NY) using a Multidrop Combi (Thermo Fisher Scientific Inc., Waltham, MA) dispenser. The assay plates were incubated at 37C and 0% CO2 for 5hr. One uL of 3.0uM (final concentration) Nilutamide or assay buffer was added using two separate tips of Flying Reagent Dispenser (FRD, Aurora Discovery, San Diego, CA). Then 23nL of compounds dissolved in DMSO at 15 concentrations and positive controls were transferred to the assay plates using a Pintool station (Wako, San Diego, CA). The assay plates were incubated at 37C and 0% CO2 for 16 hr. After 15hr incubation at 37C, 1uL/well CellTiter-Fluor reagent (Promega Corporation) was added to each well of the assay plates using FRD. After 1hr incubation at 37C and 0% CO2, the fluorescence signal was measured using a ViewLux plate reader (PerkinElmer, Shelton, CT).
% is scaled to controls: 0 for no effect and ±100 for the full control effect; potency is read from the fitted curve at half-maximal effect.

| Structure (SMILES) | Potency | activity change, negative = cytotoxicity |
| --- | --- | --- |
| CN1CCN(c2ccccc2/C=C2\SCCN(c3ccc(Cl)c(Cl)c3)C2=O)CC1 | 48.6 µM (active) |  |
| C=Cc1ccncc1 |  | 4.33% (inactive) |
| Cn1c(=O)[nH]c2ncn(C)c2c1=O |  | -2.36% (inactive) |
| N#Cc1nc(Cl)c(Cl)c(Cl)c1Cl | 24.3 µM (active) |  |
| Oc1ccc(Cl)cc1C1CCCC1 |  | 1.1% (inactive) |
| Cc1c[nH]c(=O)[nH]c1=O |  | 2.67% (inactive) |
| C=C1CC[C@H]2O[C@]2(C)CC[C@@H]2[C@@H]1CC2(C)C |  | -2.62% (inactive) |
| Clc1cccc(Cl)n1 |  | -0.145% (inactive) |
| O=C1OCc2ccccc21 |  | 0.456% (inactive) |
| O=[N+]([O-])c1ccc(CO)cc1 |  | 0.706% (inactive) |
| O=C(CCCCCCCCc1cccnc1)N1CCC(C=C(c2ccccc2)c2ccccc2)CC1 | 61.1 µM (active) |  |
| c1ccc2cc3c4ccccc4c4ccccc4c3cc2c1 |  | -9.94% (inactive) |
| O=C(c1ccccc1)c1ccc(Cl)cc1 |  | -2.71% (inactive) |
| CCOC(=O)[C@H](C)O |  | 1.09% (inactive) |
| CO[Si](OC)(c1ccccc1)c1ccccc1 |  | 1.54% (inactive) |
| Nc1cc([N+](=O)[O-])ccc1Cl |  | 0.166% (inactive) |
| C=CC(=O)OCCOC1C2CCC1C1CC=CC12 (stereo not given) |  | -6.73% [at 19 µM] (inactive) |
| CC(C)(C)c1ccc(OC2CCCCC2O)cc1 (stereo not given) |  | -9.11% (inactive) |
| CCN(CCC#N)c1ccc(N=Nc2ccc([N+](=O)[O-])cc2)cc1 |  | -10.8% (inactive) |
| Nc1ccc(F)c([N+](=O)[O-])c1 |  | -4% (inactive) |

| Structure (SMILES) | Potency | activity change, negative = cytotoxicity |
| --- | --- | --- |
| O=C1CCCCCCCCCCCCCC1 |  | 2.08% (inactive) |
| O=C1c2ccccc2C(=O)c2c(Cl)cccc21 |  | 0.0831% [at 42.5 µM] (inactive) |
| CN(C[C@@H](CC[N+]12CCC(C3CCCCC3)(CC1)CC2)c1ccc(Cl)c(Cl)c1)C(=O)c1cc(C(F)(F)F)cc(C(F)(F)F)c1 | 68.6 µM (active) |  |
| Cc1ccc(C2OC[C@@H]3OC(c4ccc(C)cc4)O[C@H]([C@H](O)CO)[C@@H]3O2)cc1 (stereo not given in full) |  | -0.602% (inactive) |
| CC1(C)[C@H]2CC[C@]1(C)C(=O)C2 |  | 1.84% (inactive) |
| O=[N+]([O-])c1ccc(O)c2ncccc12 | 11.9 µM (active) |  |
| NC(=O)c1ccccc1Cl |  | 0.0795% (inactive) |
| C/C(=C\c1ccc(C(=O)O)cc1)c1ccc2c(c1)C(C)(C)CCC2(C)C |  | -5.75% [at 42.5 µM] (inactive) |
| COCCC(=O)OC |  | -3.35% (inactive) |
| C/C=C/C(=O)OCC(C)C |  | -1.27% (inactive) |
| CCCOC(=O)c1ccc(O)cc1 |  | -0.159% (inactive) |
| c1ccc(-c2nc3ccccc3[nH]2)cc1 |  | -10.4% (inactive) |
| O=C1CCC(=O)N1 |  | 0.933% (inactive) |
| NCc1ccco1 |  | -1.94% (inactive) |
| C/C(=N\[Si](C)(C)C)O[Si](C)(C)C |  | 3.47% (inactive) |
| COc1cc(C(C)C)ccc1C |  | 2.05% [at 19 µM] (inactive) |
| c1ccc(-c2ccccc2-c2ccccc2)cc1 |  | 0.606% (inactive) |
| CN(C/C=C/c1ccccc1)Cc1cccc2ccccc12 |  | -5.12% [at 42.5 µM] (inactive) |
| ClC(c1ccccc1)(c1ccccc1)c1ccccc1 |  | 5.6% (inactive) |
| CCN(CC)c1ccc(C=O)cc1 |  | 1.43% (inactive) |
